According to PubChem BioAssay (NCATS):
“And” between values parts separate entries of the source, which are not always exact repeats. Equal values may be shown once. Records with an inconclusive call do not appear. Some structures have more than one record in an assay (separate samples or runs), and their calls can disagree. The source made the active and inactive calls. Unless noted, the call rests on the fitted dose curve; in most records, active means well fitted curve in the direction sought with a large enough effect; inconclusive means small, poorly fitted or top-dose-only effect, or another doubt; inactive means no such curve, though single readings can be large; an effect the other way counts as inactive or inconclusive.

Key:
[1] = target: Atrial natriuretic peptide receptor 1 (Homo sapiens) (UniProt P16066); assay: Natriuretic polypeptide receptor (hNpr1) antagonism - Pilot screen (AID 1347049; calls by dose curve;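 further: agonist-evoked cGMP luminescence read 20 min after hNppA addition; series mostly up to about 58 µM; on the % scale 0 is the no-effect control and ±100 the full control effect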)
In short: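 cGMP-sensor HEK293/hNpr1 cells, 1500/well, plated overnight at 37C. 2% GloSensor reagent, 2 h RT. Compound (23 nL pin transfer) 30 min RT, baseline luminescence pre-read. 0.1 nM hNppA, 20 min RT, post-read.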

[2] = NS1 protein of Zika virus - qHTS assay to identify small molecule inhibitors in human HEK 293 cells (AID 1347053); further: nearly all actives have a fitted effect of over 55% in size; further: potency means the concentration at half of the fitted maximal effect
In short: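 Read-out is a two-antibody TR-FRET for ZIKV NS1, normalized between uninfected cells and infected cells. Compound added 1 h before MR766 infection at MOI 0.5; human HEK 293 cells incubated 24 h, 37 C.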

[3] = target: T1, Tyrosine-protein phosphatase non-receptor type substrate 1 (Homo sapiens) + Leukocyte surface antigen CD47 (Homo sapiens) (UniProt P78324+Q08722); assay: CD47-SIRPalpha protein protein interaction - LANCE assay qHTS validation (AID 1347057; active means well fitted curve in the direction sought with a large enough effect in the signal ratio, with a control signal flat, not every such curve was filed as active; the % refers to the signal ratio; further: series mostly up to about 38 µM; 0% is about no effect)
In short: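 Inhibition of soluble CD47/SIRPalpha ectodomain association by titrated compounds, measured as 665/615 nm time-resolved FRET ratio after sequential 30 min room-temperature incubations.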

[4] = target: T1, Tyrosine-protein phosphatase non-receptor type substrate 1 (Homo sapiens) + Leukocyte surface antigen CD47 (Homo sapiens); assay: CD47-SIRPalpha protein protein interaction - HTRF assay qHTS validation (AID 1347058; active means well fitted curve in the direction sought with a large enough effect in the signal ratio, not every such curve was filed as active; the % refers to the signal ratio; further: series mostly up to about 38 µM; 0% is about no effect)
In short: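 Soluble extracellular domains (6His-CD47, Avi-tag-biotinylated SIRPalpha) in PBS pH 7.4 with 0.05% IGEPAL CA-630. Compounds were preincubated 30 min at RT with CD47 and anti-His-Eu, then SIRPalpha and SAV-XL665 were added. TR-FRET 665/615 ratio.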

[5] = target: T1, Tyrosine-protein phosphatase non-receptor type substrate 1 (Homo sapiens) + Leukocyte surface antigen CD47 (Homo sapiens); assay: CD47-SIRPalpha protein protein interaction - Alpha assay qHTS validation (AID 1347059);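 further: bead proximity luminescence from CD47 binding SIRPalpha after compound preincubation with SIRPalpha; on the % scale 0 is the no-effect control and ±100 the full control effect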
In short: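 SIRPalpha-biotin 25 nM + cpd, 30 min RT, dark; add CD47-His 12.5 nM, 30 min; add Ni-NTA/SAV beads 10 ug/mL, 30 min; AlphaScreen. Buffer PBS pH 7.4 + 0.05% IGEPAL CA-630. Non-biotinylated SIRPalpha as control inhibitor.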

[6] = target: Parathyroid hormone/parathyroid hormone-related peptide receptor (Homo sapiens) (UniProt Q03431); assay: qHTS for PTHR1 Agonists: Optimization Screen against the NCGC LOPAC library (AID 1347079);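 further: GloSensor cAMP luminescence in HEK-293 GP2 cells expressing human PTHR1 with IBMX; 0% is about no effect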
In short: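 Signal increase flags agonism. GP2 cells, derived from HEK-293, express human PTHR1 and a GloSensor cAMP construct.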

[7] = qHTS for Inhibitors of the Functional Ribonucleoprotein Complex (vRNP) of Lassa (LASV) Arenavirus: LASV Primary Screen - GLuc reporter signal (AID 1347082; calls by dose curve; tested in HEK293 reporter line; further: series mostly up to about 57 µM; on the % scale 0 is the no-effect control and ±100 the full control effect; nearly all actives have a fitted effect of over 60% in size)
[8] = qHTS for Inhibitors of the Functional Ribonucleoprotein Complex (vRNP) of Lassa (LASV) Arenavirus: Viability assay - alamar blue signal for LASV Primary Screen (AID 1347083; calls by dose curve; tested in HEK293 reporter line; further: series mostly up to about 57 µM; on the % scale 0 is the no-effect control and ±100 the full control effect; nearly all actives have a fitted effect of over 80% in size)
[9] = qHTS for Inhibitors of the Functional Ribonucleoprotein Complex (vRNP) of Lymphocytic Choriomeningitis Arenaviruses (LCMV): Viability assay - alamar blue signal for LCMV Primary Screen (AID 1347085; calls by dose curve; tested in HEK293 reporter line; further: series mostly up to about 57 µM; on the % scale 0 is the no-effect control and ±100 the full control effect; nearly all actives have a fitted effect of over 80% in size)
[10] = target: Nucleoprotein (Lymphocytic choriomeningitis virus (strain Armstrong)) (UniProt P09992); assay: qHTS for Inhibitors of the Functional Ribonucleoprotein Complex (vRNP) of Lymphocytic Choriomeningitis Arenaviruses (LCMV): LCMV Primary Screen - GLuc reporter signal (AID 1347086; calls by dose curve; further: series mostly up to about 57 µM; on the % scale 0 is the no-effect control and ±100 the full control effect; nearly all actives have a fitted effect of over 70% in size)
[11] = qHTS of pediatric cancer cell lines to identify multiple opportunities for drug repurposing: Primary screen for TC32 cells (AID 1347089); further: on the % scale 0 is the no-effect control and ±100 the full control effect; nearly all actives have a fitted effect of over 60% in size
In short: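 qHTS, TC32, 48 h drug treatment, CellTiter-Glo luminescence as a proxy for metabolically active cells; primary top concentration 46 µM (MIPE 11-pt, NPC 8-pt); confirmatory 11-pt.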

[12] = qHTS of pediatric cancer cell lines to identify multiple opportunities for drug repurposing: Primary screen for DAOY cells (AID 1347090); further: nearly all actives have a fitted effect of over 55% in size; further: potency means the concentration at half of the fitted maximal effect;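 on activity change, negative = cytotoxic: series mostly up to about 46 µM; plate controls were DMSO for no effect and bortezomib for full effect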
In short: (§1)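 Viability measured as metabolically active cells via CellTiter-Glo luminescence following 48 hours of compound exposure, 11-point dilutions in confirmatory testing. 500-1,000 cells/well plated 5 hours before dosing; controls were DMSO and 2.3 µM bortezomib.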

[13] = qHTS of pediatric cancer cell lines to identify multiple opportunities for drug repurposing: Primary screen for SJ-GBM2 cells (AID 1347091);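 further: plate controls were DMSO neutral control for no effect and bortezomib for full effect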
In short: as §1

[14] = qHTS of pediatric cancer cell lines to identify multiple opportunities for drug repurposing: Primary screen for A673 cells (AID 1347092); further: nearly all actives have a fitted effect of over 45% in size; further: potency means the concentration at half of the fitted maximal effect; on activity change, negative = cytotoxic: on the % scale 0 is the no-effect control and ±100 the full control effect
In short: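 Luminescence from CellTiter-Glo, taken after 15 min at room temperature, served as the proxy for metabolically active cells following 48 h treatment. Both potency and efficacy were taken from curves fitted to the titration data.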

[15] = qHTS of pediatric cancer cell lines to identify multiple opportunities for drug repurposing: Primary screen for SK-N-MC cells (AID 1347093); further: potency means the concentration at half of the fitted maximal effect;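 on activity change, negative = cytotoxic: series mostly up to about 46 µM; plate controls were DMSO neutral control for no effect and bortezomib for full effect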
In short: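 Metabolically active cells were quantified by ATP-dependent luminescence (CellTiter-Glo, 15 min at room temperature) following 48 h treatment. Cells had been plated at 500-1,000 per well and settled for 5 h beforehand.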

[16] = qHTS of pediatric cancer cell lines to identify multiple opportunities for drug repurposing: Primary screen for BT-37 cells (AID 1347094);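 further: series mostly up to about 57 µM; plate controls were DMSO for no effect and bortezomib for full effect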
In short: (§2)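 Following a 5-hour attachment period, cells at 500-1,000/well received compounds and were cultured for 48 hours. CellTiter-Glo was added and luminescence read to estimate viable, metabolically active cells.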

[17] = qHTS of pediatric cancer cell lines to identify multiple opportunities for drug repurposing: Primary screen for NB-EBc1 cells (AID 1347095); further: potency means the concentration at half of the fitted maximal effect;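 on activity change, negative = cytotoxic: plate controls were DMSO neutral control for no effect and bortezomib for full effect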
In short: as §2

[18] = qHTS of pediatric cancer cell lines to identify multiple opportunities for drug repurposing: Primary screen for U-2 OS cells (AID 1347096);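 further: plate controls were DMSO wells for no effect and bortezomib positive control wells for full effect; nearly all actives have a fitted effect of over 50% in size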
In short: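 Viability after 48 h compound treatment at 37C, 500-1,000 cells/well, read as ATP luminescence with CellTiter-Glo. Primary screens used 11-point (MIPE, 0.78 nM-46 µM) or 8-point (NPC, 0.59 nM-46 µM) final concentrations; follow-up screens used 11-point dilutions.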

[19] = qHTS of pediatric cancer cell lines to identify multiple opportunities for drug repurposing: Primary screen for SK-N-SH cells (AID 1347098);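 further: DMSO served as neutral control and bortezomib at 2.3 µM as positive control; on the % scale 0 is the no-effect control and ±100 the full control effect; nearly all actives have a fitted effect of over 65% in size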
In short: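 Cells (500-1,000/well) rested 5 h, then received compounds for 48 h; metabolically active cells were measured by CellTiter-Glo luminescence. Final concentrations spanned up to 46 µM (MIPE, 11-point) or 0.59 nM-46 µM (NPC, 8-point) in primary screens, 11-point in follow-ups.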

[20] = qHTS of pediatric cancer cell lines to identify multiple opportunities for drug repurposing: Primary screen for Saos-2 cells (AID 1347097); further: nearly all actives have a fitted effect of over 40% in size; further: potency means the concentration at half of the fitted maximal effect; on activity change, negative = cytotoxic: on the % scale 0 is the no-effect control and ±100 the full control effect
In short: as §2

Nucleoprotein (Lymphocytic choriomeningitis virus (strain Armstrong)), sequence (P09992 whole entry, looked up): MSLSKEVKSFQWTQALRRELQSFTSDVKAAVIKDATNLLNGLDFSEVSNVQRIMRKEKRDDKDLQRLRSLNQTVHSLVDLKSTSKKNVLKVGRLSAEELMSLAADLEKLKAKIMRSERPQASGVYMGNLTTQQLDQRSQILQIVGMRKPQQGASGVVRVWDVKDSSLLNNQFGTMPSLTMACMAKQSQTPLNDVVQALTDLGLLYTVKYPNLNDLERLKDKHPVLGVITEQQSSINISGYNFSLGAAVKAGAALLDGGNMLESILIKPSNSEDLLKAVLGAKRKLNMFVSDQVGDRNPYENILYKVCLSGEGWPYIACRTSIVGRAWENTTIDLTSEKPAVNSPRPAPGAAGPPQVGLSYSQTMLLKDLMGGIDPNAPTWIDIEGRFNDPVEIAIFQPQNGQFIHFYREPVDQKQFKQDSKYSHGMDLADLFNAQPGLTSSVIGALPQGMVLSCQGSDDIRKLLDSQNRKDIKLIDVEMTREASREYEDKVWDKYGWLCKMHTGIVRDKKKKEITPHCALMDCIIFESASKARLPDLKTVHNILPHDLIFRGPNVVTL
Atrial natriuretic peptide receptor 1 (Homo sapiens), sequence (P16066 whole entry, looked up): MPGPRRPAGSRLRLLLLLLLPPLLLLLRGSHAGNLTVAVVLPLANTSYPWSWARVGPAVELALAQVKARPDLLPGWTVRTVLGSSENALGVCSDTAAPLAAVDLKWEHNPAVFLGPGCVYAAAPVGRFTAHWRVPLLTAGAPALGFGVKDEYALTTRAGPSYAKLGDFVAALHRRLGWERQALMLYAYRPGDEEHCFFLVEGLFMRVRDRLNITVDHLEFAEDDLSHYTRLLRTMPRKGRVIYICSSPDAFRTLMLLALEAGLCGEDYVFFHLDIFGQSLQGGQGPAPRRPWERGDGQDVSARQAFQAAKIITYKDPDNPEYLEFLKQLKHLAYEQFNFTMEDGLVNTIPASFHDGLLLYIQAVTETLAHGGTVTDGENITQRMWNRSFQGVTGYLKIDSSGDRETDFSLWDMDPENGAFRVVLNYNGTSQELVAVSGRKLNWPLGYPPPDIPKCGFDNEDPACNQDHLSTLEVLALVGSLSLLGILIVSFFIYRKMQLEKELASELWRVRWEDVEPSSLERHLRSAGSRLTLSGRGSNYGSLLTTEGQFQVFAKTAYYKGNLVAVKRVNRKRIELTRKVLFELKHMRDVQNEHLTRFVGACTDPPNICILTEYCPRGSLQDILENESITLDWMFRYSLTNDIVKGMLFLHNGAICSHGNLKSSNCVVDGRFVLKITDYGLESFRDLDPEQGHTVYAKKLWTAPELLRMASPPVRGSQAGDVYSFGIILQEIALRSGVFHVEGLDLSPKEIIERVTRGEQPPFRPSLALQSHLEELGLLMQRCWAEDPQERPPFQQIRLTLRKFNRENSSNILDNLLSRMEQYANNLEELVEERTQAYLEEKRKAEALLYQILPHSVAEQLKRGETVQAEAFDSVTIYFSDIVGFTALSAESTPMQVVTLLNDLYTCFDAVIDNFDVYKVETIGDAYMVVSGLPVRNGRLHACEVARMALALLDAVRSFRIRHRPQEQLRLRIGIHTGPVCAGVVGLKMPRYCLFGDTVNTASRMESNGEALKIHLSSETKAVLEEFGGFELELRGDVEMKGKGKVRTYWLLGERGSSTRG
T1 sequence (P78324 whole entry, looked up, the tested form may be a part): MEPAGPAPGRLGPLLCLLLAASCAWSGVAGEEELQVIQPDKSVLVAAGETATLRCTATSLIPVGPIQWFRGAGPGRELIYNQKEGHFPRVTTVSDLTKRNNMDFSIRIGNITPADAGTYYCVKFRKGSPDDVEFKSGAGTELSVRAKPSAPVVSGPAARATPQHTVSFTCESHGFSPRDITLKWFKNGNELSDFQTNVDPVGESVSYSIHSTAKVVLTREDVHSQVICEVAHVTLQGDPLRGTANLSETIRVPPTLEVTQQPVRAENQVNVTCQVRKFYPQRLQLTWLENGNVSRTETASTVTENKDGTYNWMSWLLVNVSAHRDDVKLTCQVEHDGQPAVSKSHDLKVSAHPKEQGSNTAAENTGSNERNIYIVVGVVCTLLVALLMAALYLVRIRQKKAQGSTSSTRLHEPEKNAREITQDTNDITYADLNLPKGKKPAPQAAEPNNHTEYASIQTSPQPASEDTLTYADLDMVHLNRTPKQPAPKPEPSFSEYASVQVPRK
T1 sequence (Q08722 whole entry, looked up, the tested form may be a part): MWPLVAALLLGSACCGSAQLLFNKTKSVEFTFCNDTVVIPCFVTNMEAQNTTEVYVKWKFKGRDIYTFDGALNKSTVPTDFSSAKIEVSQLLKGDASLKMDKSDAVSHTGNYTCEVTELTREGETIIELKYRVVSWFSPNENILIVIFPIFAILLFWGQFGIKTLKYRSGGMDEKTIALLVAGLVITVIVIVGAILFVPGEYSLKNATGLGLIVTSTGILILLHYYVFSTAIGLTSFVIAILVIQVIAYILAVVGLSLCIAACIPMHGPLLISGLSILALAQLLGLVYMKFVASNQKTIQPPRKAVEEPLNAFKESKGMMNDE
Parathyroid hormone/parathyroid hormone-related peptide receptor (Homo sapiens), sequence (Q03431 whole entry, looked up): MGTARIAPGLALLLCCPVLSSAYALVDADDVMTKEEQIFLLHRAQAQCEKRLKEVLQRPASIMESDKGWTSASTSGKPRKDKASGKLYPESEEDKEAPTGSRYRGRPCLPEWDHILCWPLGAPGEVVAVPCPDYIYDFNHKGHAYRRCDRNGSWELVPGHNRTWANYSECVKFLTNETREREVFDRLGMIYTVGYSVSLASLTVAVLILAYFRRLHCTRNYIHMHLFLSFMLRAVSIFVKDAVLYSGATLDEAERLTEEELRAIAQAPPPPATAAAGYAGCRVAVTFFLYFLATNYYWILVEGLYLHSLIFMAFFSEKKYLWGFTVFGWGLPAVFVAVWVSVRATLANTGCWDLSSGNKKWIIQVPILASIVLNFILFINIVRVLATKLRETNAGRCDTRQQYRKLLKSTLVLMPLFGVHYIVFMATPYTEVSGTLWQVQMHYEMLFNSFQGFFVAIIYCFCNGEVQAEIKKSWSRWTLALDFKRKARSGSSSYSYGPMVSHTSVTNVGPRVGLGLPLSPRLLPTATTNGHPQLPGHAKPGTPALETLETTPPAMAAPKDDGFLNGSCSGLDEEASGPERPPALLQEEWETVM

CNCC(O)c1ccc(O)cc1 (centres undefined)
inactive: Potency [1] | Potency [2] | outcome [3] | outcome [4] | outcome [5] | outcome [6] | Potency [7] | Potency [8] | Potency [9] | Potency [10] | Potency [11] | Potency [12] | Potency [13] | Potency [14] | Potency [15] | Potency [16] | Potency [17] | Potency [18] | Potency [19]

Cc1cccc(C)c1NC(=O)CN1CCCC1=O
inactive: Potency [1] | Potency [2] | outcome [3] | outcome [4] | outcome [5] | outcome [6] | Potency [7] | Potency [8] | Potency [9] | Potency [10] | Potency [11] | Potency [12] | Potency [13] | Potency [14] | Potency [15] | Potency [16] | Potency [17] | Potency [18] | Potency [19]

Cc1ccc(S(=O)(=O)N[C@@H](CCCCN)C(=O)CCl)cc1
inactive: Potency [1] | Potency [2] | outcome [3] | outcome [4] | outcome [5] | outcome [6] | Potency [7] | Potency [8] | Potency [9] | Potency [10] | Potency [11] | Potency [12] | Potency [13] | Potency [14] | Potency [16] | Potency [17] | Potency [18] | Potency [19]
active: Potency [15] 21.1 µM

COc1ccccc1N1CCNCC1
inactive: Potency [1] | Potency [2] | outcome [3] | outcome [4] | outcome [5] | outcome [6] | Potency [7] | Potency [8] | Potency [9] | Potency [10] | Potency [11] | Potency [12] | Potency [13] | Potency [14] | Potency [16] | Potency [17] | Potency [18] | Potency [20] | Potency [19]

O=c1[nH]c2ccccc2n1CCCN1CCC(n2c(=O)[nH]c3cc(Cl)ccc32)CC1
inactive: Potency [1] | Potency [2] | outcome [3] | outcome [4] | outcome [5] | outcome [6] | Potency [7] | Potency [8] | Potency [9] | Potency [10] | Potency [11] | Potency [12] | Potency [13] | Potency [14] | Potency [15] | Potency [16] | Potency [17] | Potency [18] | Potency [20] | Potency [19]

CCCC(C)(COC(N)=O)COC(=O)NC(C)C (centres undefined)
inactive: Potency [1] | Potency [2] | outcome [6] | Potency [7] | Potency [8] | Potency [9] | Potency [10] | Potency [11] | Potency [12] | Potency [13] | Potency [14] | Potency [15] | Potency [16] | Potency [17] | Potency [18] | Potency [20] | Potency [19]

CCC1(C2=NCCN2)Cc2ccccc2O1 (centres undefined)
inactive: Potency [1] | Potency [2] | outcome [3] | outcome [4] | outcome [5] | outcome [6] | Potency [7] | Potency [8] | Potency [9] | Potency [10] | Potency [11] | Potency [12] | Potency [13] | Potency [14] | Potency [15] | Potency [16] | Potency [17] | Potency [18]

NCC(CC(=O)O)c1ccc(Cl)cc1 (centres undefined)
inactive: Potency [1] | Potency [2] | outcome [3] | outcome [4] | outcome [5] | outcome [6] | Potency [7] | Potency [8] | Potency [9] | Potency [10] | activity change, negative = cytotoxic [11] 1.72% [at 0.594 µM] | activity change, negative = cytotoxic [12] -6.69% [at 0.597 µM] | activity change, negative = cytotoxic [13] -1.55% [at 0.597 µM] | activity change, negative = cytotoxic [14] -10.9% [at 0.597 µM] | activity change, negative = cytotoxic [16] -2.84% [at 0.745 µM] | activity change, negative = cytotoxic [17] -3.28% [at 0.597 µM] | activity change, negative = cytotoxic [18] -3.85% [at 0.597 µM]

Cn1c(CCCC(=O)O)nc2cc(N(CCCl)CCCl)ccc21
inactive: outcome [3] | outcome [4] | outcome [5] | Potency [7] | Potency [8] | Potency [9] | Potency [10] | Potency [11] | Potency [13] | Potency [14] | Potency [18] | Potency [19]
active: Potency [15] 26.4 µM | Potency [17] 2.64 µM
inactive and 20.9 µM (active): Potency [2]

c1ccc2c(c1)Nc1ccccc1S2
active: Potency [20] 48.6 µM
inactive: Potency [2] | Potency [7] | Potency [8] | Potency [9] | Potency [10] | Potency [11] | Potency [12] | Potency [13] | Potency [14] | Potency [15] | Potency [16] | Potency [17] | Potency [18]

CC(O)(CS(=O)(=O)c1ccc(F)cc1)C(=O)Nc1ccc(C#N)c(C(F)(F)F)c1 (centres undefined)
inactive: Potency [1] | Potency [2] | outcome [3] | outcome [4] | outcome [5] | outcome [6] | Potency [7] | Potency [8] | Potency [9] | Potency [10] | Potency [16] | Potency [18] | Potency [19]
active: Potency [12] 2.96 µM | Potency [14] 1.18 µM | Potency [15] 0.469 µM | Potency [17] 3.32 µM
